Among the data in PubChem BioAssay (EPA / NIEHS) are AC50 values, retold here.

Active and inactive are the calls of the source. Rule for the calls: active = hit-call score of the fitted dose curve at least 0.9, where 1 is the maximum; inactive = score below 0.9.

Broadly, the AC50 is the concentration giving half of the maximal activity seen.

The subject of the experiment is TTR (gene 7276). Description: CCTE_GLTED_hTTR_0.125uM: CCTE's human Transthyretin (hTTR) Inhibition Assay, with 0.125uM TTR, Great Lakes Toxicology and Ecology Division (GLTED) Lab (AID 2284431).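 Note: hits lower the fluorescence signal relative to DMSO baseline.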 The method, boiled down:
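Activity is defined as decreased ANSA fluorescence (ex 380, em 475) from human transthyretin, 0.125uM, following 2-hour chemical exposure in a cell-free setup, with DMSO as baseline.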
Consider `CCNS(=O)(=O)C(F)(F)C(F)(F)C(F)(F)C(F)(F)C(F)(F)C(F)(F)C(F)(F)C(F)(F)F`, for which the concentration at half-maximal activity (AC50) was 1.05 µM (active). For the compound `Nc1cc(Cl)cc(C(=O)O)c1Cl`, the AC50 is 8.24 µM (active). Take `Cc1cc(N=Nc2ccccc2C)ccc1N`: the AC50 was 0.0179 µM (active). As for `CS(=O)(=O)NC(=O)c1cc(Oc2ccc(C(F)(F)F)cc2Cl)ccc1[N+](=O)[O-]`, the figure is 6.19 µM (active); as for `Nc1ccc(Oc2ccc(N)cc2)cc1`, 17.7 µM (active).

`c1ccc(N=Nc2ccccc2)cc1`: the AC50 was 28 µM (active). As for `Brc1ccc(Oc2ccccc2)cc1`, the figure is 50 µM (active); as for `CCC(C)c1ccc(O)cc1` (stereo unspecified), 4.66 µM (active). For the compound `[Cl-].[Cl-].[Hg+2]`, the half-maximal activity concentration (AC50) is 6.05 µM (active). Consider `c1ccc(NNc2ccccc2)cc1`, for which the AC50 is 33.3 µM (active). Turning to `Nc1ccc(N=Nc2ccccc2)cc1`, the AC50 was 0.593 µM (active).
